KB-3-1 cytotox: kills parental KB-3-1 adenocarcinoma cells; 1.4% of 400,000 active; Potency, µM (doses to about 46.1 µM), hits mostly cytotoxic; KB-3-1 viability, CellTiter-Glo ATP luminescence, 72 h; note: potency is the fitted concentration of half-maximal effect; % is set by controls: 0 for no effect and ±100 for the full control effect; nearly all actives have a fitted effect of over 60% in size
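Parental KB-3-1 viability, qHTS format: 72 h compound exposure, 37 °C; CellTiter-Glo; media-only wells and DMSO plates as controls; concentration-effect fits on corrected data.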
MCF10A rerep: inducers of DNA re-replication in MCF 10A breast cells; MCF 10A DNA re-replication, Hoechst nuclear intensity, 48 h; Potency, µM (series often up to 46.1 µM), for inactives: top-dose activity, positive = re-replication, actives largely listed as activators; 2.9% of 350,000 active; note: potency is the fitted concentration of half-maximal effect; % of control where 0% means no effect; nearly all actives have a fitted effect of over 50% in size
KB-V1 MDR tox: kills drug-selected multidrug resistant KB-V1 cells | KB-V1 MDR cells viability, CellTiter-Glo, 72 h | Potency, µM (doses to about 46.1 µM), hits mostly cytotoxic | 3.4% of 400,000 active | AID 1347076; note: potency is the fitted concentration of half-maximal effect; % is set by controls: 0 for no effect and ±100 for the full control effect; nearly all actives have a fitted effect of over 60% in size
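Luminescent ATP read-out (CellTiter-Glo, 10 min) measures survival of drug-selected KB-V1 MDR cells after 72 h, 37 degrees C compound exposure. Medium: phenol-red-free DMEM, 10% FBS. Values from fitted concentration-response curves.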
Giardia kill: kills Giardia lamblia; Giardia lamblia trophozoite viability; activity change, % at 7.66 µM, hits read low; 0.15% of 340,000 active; AID 540267; in the data active = activity change below about -80%; inconclusive = between about -30% and that limit;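 note: parasites exposed to compound for two days anaerobically before the ATP read; % is set by controls: 0 for no effect and ±100 for the full control effect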
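Each well holds 100 Giardia trophozoites and compound. After two days (48 hrs) at 37 deg C in anaerobic conditions, ATP is quantified by luminescence.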
SW480 rerep: inducers of DNA re-replication in SW480 colon cancer cells; Potency, µM (top dose mostly 46.1 µM), for the others: top-dose re-replication activation, actives largely listed as activators; 1.8% of 340,000 active; AID 624297; SW480 DNA re-replication, Hoechst DNA content imaging, 48 h; note: potency is the fitted concentration of half-maximal effect; % of control where 0% means no effect; nearly all actives have a fitted effect of over 55% in size
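Quantitative HTS format with DMSO vehicle controls; 48 hr drug incubation at 37 C, then 40 min Hoechst staining and scanning imager measurement at 405 nm excitation.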
S-ASM inh: inhibitors of human secretory acid sphingomyelinase; AID 504937; 0.006% of 340,000 active; placental ASM, HMU-PC fluorogenic substrate, 60 min; Potency, µM (top dose mostly 57.5 µM), for the others: top-dose activity change, negative = inhibition, hits mostly inhibitors; note: potency is the fitted concentration of half-maximal effect
Target sequence (P17405 47-631 limits assumed): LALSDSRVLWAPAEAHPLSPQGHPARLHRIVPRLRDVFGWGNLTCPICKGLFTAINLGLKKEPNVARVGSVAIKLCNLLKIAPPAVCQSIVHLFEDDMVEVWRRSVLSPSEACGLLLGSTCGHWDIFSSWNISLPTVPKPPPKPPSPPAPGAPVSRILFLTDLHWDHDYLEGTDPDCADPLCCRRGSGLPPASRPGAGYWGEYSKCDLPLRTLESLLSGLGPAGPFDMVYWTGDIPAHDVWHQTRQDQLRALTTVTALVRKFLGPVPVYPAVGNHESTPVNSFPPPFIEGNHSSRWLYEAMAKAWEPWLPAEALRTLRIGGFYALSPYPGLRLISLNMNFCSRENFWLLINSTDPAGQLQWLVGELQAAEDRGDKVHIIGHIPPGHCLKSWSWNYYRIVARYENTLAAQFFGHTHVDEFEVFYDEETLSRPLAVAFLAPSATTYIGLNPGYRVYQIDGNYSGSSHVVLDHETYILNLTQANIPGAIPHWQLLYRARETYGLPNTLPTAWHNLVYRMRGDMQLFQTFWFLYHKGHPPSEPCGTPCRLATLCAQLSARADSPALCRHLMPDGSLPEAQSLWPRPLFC
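Steps: dispense placental human ASM, pin compound, wait 10 min at room temperature, add HMU-PC0 substrate at 9 uM final, incubate 60 min at 37 °C, add stop solution raising pH to 10, read fluorescence.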
Numbers without * were called inactive; i = inactive; u = inconclusive; x = no result shown; ! = not confirmed by another sample; [ ] = dose if it differs, or a comment. Most compounds without a hit are left out; they make up all but 6.9% or so of the library. Unless noted, calls come from the whole dose curve; as a rule, active = well fitted curve in the direction sought with a large enough effect; inconclusive = small, poorly fitted or top-dose-only effect, or another doubt; inactive = no such curve, though single readings can be large; an effect the other way counts as inactive or inconclusive.

SMILES	KB-3-1 cytotox	MCF10A rerep	KB-V1 MDR tox	Giardia kill	SW480 rerep	S-ASM inh
COc1c(Cl)cc(Cl)cc1C(=O)Nc1cccc(-c2nc3ccccc3o2)c1C	i	x	i	x	x	x
CCOc1cc(CNCCc2ccc(S(N)(=O)=O)cc2)ccc1OCc1ccc(Cl)cc1	u	u	u	5	u	-16%
Cc1c(C(=O)NCc2ccoc2)oc2ccc3c(c12)C(=O)CC(C)(C)O3	i	u	18µM*	-7	4%	9%
Cc1ccc2c(c1)N(C(=O)CCC(=O)NCc1ccccc1Cl)CC(C)O2 (configuration not stated)	i	x	i	x	x	x
O=C1C2C3C=CC(C3)C2C(=O)N1CCCCCCN1C(=O)C2C3C=CC(C3)C2C1=O (configuration not stated)	u	11%	18µM*	-7	-2%	0%
O=C(CN(Cc1ccccc1Cl)C(=O)c1ccc(CN2CCOCC2)o1)NCc1ccccc1	i	9%	12µM*	8	7%	6%
CC(=O)c1c(C)oc2ccc(NS(=O)(=O)c3ccc(C(C)C)cc3)cc12	21µM*	x	u	x	x	x
Cc1ccc(NC(=S)c2nc3ccccc3[nH]2)c(C)c1	21µM*	u	u	-16	1%	-8%
Cc1cc[n+](CC(=O)c2ccc(F)cc2)c2ccccc12	i	x	i	x	x	x
CCOc1ccccc1-n1c(SCC(=O)Nc2ccc(CC)cc2)nc2n[nH]c(C)c2c1=N	18µM*	8.2µM*	u	7	-2%	-2%
COc1ccc(/C=N/Nc2cc(C)nc3ccccc23)cc1	15µM*	1.6µM*	u	-14	4.1µM*	61%
CCc1ccccc1NC(=O)C(CC)Sc1nc2cc3c(cc2c(=O)n1Cc1ccco1)OCO3 (configuration not stated)	u	6.5µM*	3.7µM*	-21	15µM*	0%
O=C(COC(=O)CSc1ccc(F)cc1)NCc1ccco1	u	-1%	u	3	11%	-2%
CCCCSc1nc2sc3c(c2c(=O)n1-c1ccccc1)CCN(C)C3	i	u	i	-5	23%	-1%
COc1ccc2[nH]c3c(c2c1)CCN1C(=O)N([C@@H](C)C(=O)NCCc2ccc(F)cc2)C(=O)[C@]31C	12µM*	u	u	11	u	0%
N#CCCN(C(=O)CCl)c1cccc(Cl)c1	21µM*	u	u	-5	2.6µM*	1%
CCNC(=O)c1c(NC(=O)Cc2coc3ccc(CC)cc23)sc2c1CCCC2	i	x	i	x	x	x
CCOc1ccc(S(=O)(=O)N2CCc3ccccc3C2)cc1	i	1%	i	1	-1%[9.22 µM]	-1%
Cc1cccc(NC(=O)/C(C#N)=C/c2cn(CC(=O)NCc3ccco3)c3ccccc23)c1C	u	u	u	-14	u	128%
O=C(NCC1CCCN(Cc2cccc(C(F)(F)F)c2)C1)c1ccc(F)cc1 (configuration not stated)	i	6%	i	7	u	8%
O=C(NCc1ccccc1)c1c(Cl)nc(Cl)c(Cl)c1Cl	16µM*	18µM*	i	-6	6.5µM*	-3%
CC(C)(C)c1cc(C(=O)NC2CC2)n(Cc2ccc(F)cc2)n1	i	18%	i	-11	u	1%
COc1cc(/C=C(\C#N)c2ccccn2)ccc1OCC(=O)Nc1cccc(C(F)(F)F)c1	i	u	i	5	2%	4%
Cc1nn(C)c(Cl)c1S(=O)(=O)N1CCC(CO)(CCc2ccccc2)CC1	u	17%	23µM*	10	-6%	-3%

Source: PubChem (National Center for Advancing Translational Sciences (NCATS))
